Experimental data taken from PubChem BioAssay (Tox21).
Inconclusive results are not listed. Activity calls are given as the source filed them. Unless noted, calls come from the whole dose curve; as a rule, active = well fitted curve in the direction sought with a large enough effect in the repeat runs; inconclusive = weak or mixed curves; inactive = no such curve, though single readings can be large; an effect the other way counts as inactive or inconclusive.

Assays:
[1] = qHTS assay for small molecule agonists of the p53 signaling pathway (AID 651631; calls by dose curve; note: nearly all actives have a fitted effect of over 15% in size)
Method in brief: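 Agonist mode screen using a stably integrated beta-lactamase gene under p53 response elements in HCT-116 cells. Compound exposure lasts 16 h at 37 °C; fluorescence intensity is measured following 2 h FRET substrate loading.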

[2] = qHTS assay for small molecules that induce genotoxicity in human embryonic kidney cells expressing luciferase-tagged ATAD5 (AID 651632); note: nearly all actives have a fitted effect of over 15% in size
Method in brief: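 Concentration-response screen for ATAD5 upregulation in HEK293T luciferase reporter cells; 16 hr treatment at 37C, then luminescence after 30 min with Amplite at room temperature.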

[3] = qHTS assay for small molecules that induce genotoxicity in human embryonic kidney cells expressing luciferase-tagged ATAD5 - cell viability (AID 651634; calls by dose curve; note: nearly all actives have a fitted effect of over 25% in size)
Method in brief: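 15.5 hr compound or vehicle exposure of HEK293T cells expressing luciferase-tagged ATAD5 at 37C; live-cell protease activity is read by fluorescence after 30 min of CellTiter-Fluor.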

[4] = qHTS assay for small molecule disruptors of the mitochondrial membrane potential - cell viability (AID 720634; calls by dose curve;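 note: human HepG2 liver cancer cells; series mostly up to about 83 µM; nearly all actives have a fitted effect of over 20% in size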)
Method in brief: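 In this qHTS format, HepG2 cells plated overnight were pinned with compound, incubated 1 hr, and assayed for ATP luminescence with CellTiter-Glo after m-MPI dye addition.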

[5] = qHTS assay to test for compound auto fluorescence at 590 nm (red) in HepG2 cells (AID 720674)
Method in brief: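 Compound auto-fluorescence is scored relative to Rose Bengal sodium, measured at 540/590 nm in live HepG2 cultures after 1 hr compound contact (37 C, 5% CO2).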

[6] = qHTS assay to test for compound auto fluorescence at 535 nm (green) in HepG2 cells (AID 720675)
[7] = qHTS assay to test for compound auto fluorescence at 590 nm (red) in HEK293 cells (AID 720679)
Method in brief: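 Intensity at 540nm excitation and 590nm emission is reported as Rose Bengal sodium-equivalent autofluorescence. Measurements followed overnight exposure (37C, 5% CO2) of HEK293 cells, 2,000 per well, to 23 nL compound.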

[8] = qHTS assay to test for compound auto fluorescence at 535 nm (green) in HEK293 cells (AID 720680)
[9] = qHTS assay to test for compound auto fluorescence at 460 nm (blue) in HEK293 cell free culture (AID 720681)
Method in brief: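 Test compounds were pinned into cell-free culture medium (DMEM with 10% FBS) and fluorescence was read directly at Ex/Em 405/460 nm. Signals were expressed as fluorescence equivalents of triamterene, with DMSO vehicle as control.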

[10] = qHTS assay to test for compound auto fluorescence at 535 nm (green) in HEK293 cell free culture (AID 720682)
Method in brief: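 No cells present: wells hold DMEM supplemented with 10% FBS, into which compound or vehicle is pinned. Green emission is then recorded (485 nm excitation, 535 nm emission) and scaled to fluorescein.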

[11] = qHTS assay to test for compound auto fluorescence at 590 nm (red) in HEK293 cell free culture (AID 720683)
Method in brief: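 Tox21 10K library compounds were pinned into cell-free DMEM with 10% FBS and fluorescence was read at excitation 540 nm. Activity is expressed as Rose Bengal sodium equivalency.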

[12] = qHTS assay to test for compound auto fluorescence at 590 nm (red) in HepG2 cell free culture (AID 720684)
Method in brief: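 Ex 540 / Em 590 nm read of compound in cell-free MEM (10% FBS). Rose Bengal sodium reference.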

[13] = qHTS assay to test for compound auto fluorescence at 460 nm (blue) in HepG2 cell free culture (AID 720685)
Method in brief: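 Cell-free plates of MEM plus 10% FBS received 23 nL compound or DMSO vehicle; blue-channel (405/460 nm) intensity scored against triamterene as reference fluorophore.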

[14] = qHTS assay to test for compound auto fluorescence at 460 nm (blue) in HEK293 cells (AID 720678)
Method in brief: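 HEK293, 2,000 cells/well, 10% dialyzed FBS; attach 4-5 hr 37C; pin compound or DMSO; o/n 37C/5% CO2; fluorescence 405/460 nm; triamterene-equivalent units.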

[15] = qHTS assay to test for compound auto fluorescence at 535 nm (green) in HepG2 cell free culture (AID 720686)
[16] = molecular target: Glucocorticoid receptor (Homo sapiens) (UniProt P04150); experiment: qHTS assay to identify small molecule agonists of the glucocorticoid receptor (GR) signaling pathway (AID 720691; active = well fitted activation curve with a large enough effect in the signal ratio in the repeat runs, not every such curve was filed as active; the % refers to the signal ratio)
Sequence of Glucocorticoid receptor (Homo sapiens) (P04150 whole entry, looked up): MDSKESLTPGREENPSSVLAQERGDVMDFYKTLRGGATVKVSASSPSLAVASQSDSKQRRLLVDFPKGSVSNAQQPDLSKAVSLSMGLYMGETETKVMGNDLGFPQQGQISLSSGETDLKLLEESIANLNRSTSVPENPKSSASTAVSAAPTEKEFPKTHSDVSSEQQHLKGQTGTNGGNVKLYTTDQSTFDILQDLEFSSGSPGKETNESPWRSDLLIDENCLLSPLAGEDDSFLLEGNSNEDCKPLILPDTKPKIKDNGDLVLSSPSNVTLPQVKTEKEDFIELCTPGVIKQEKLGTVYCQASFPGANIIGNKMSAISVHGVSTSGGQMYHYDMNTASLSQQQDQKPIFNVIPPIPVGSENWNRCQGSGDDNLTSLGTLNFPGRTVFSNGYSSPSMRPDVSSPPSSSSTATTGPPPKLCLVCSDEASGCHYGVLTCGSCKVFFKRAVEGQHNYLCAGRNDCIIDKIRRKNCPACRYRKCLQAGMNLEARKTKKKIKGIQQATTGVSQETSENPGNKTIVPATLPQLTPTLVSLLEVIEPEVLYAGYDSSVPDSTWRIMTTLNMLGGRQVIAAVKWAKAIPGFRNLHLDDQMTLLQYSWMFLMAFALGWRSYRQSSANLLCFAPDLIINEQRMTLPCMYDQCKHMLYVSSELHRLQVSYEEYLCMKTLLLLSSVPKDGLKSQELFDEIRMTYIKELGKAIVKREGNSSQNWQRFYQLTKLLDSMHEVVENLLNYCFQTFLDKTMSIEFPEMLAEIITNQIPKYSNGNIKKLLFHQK
Method in brief: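 Measures GR pathway activation through a GRE-beta-lactamase reporter stably integrated in HeLa cells, with 18 h compound treatment at 37 C and fluorescence detection using a FRET substrate.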

[17] = molecular target: Glucocorticoid receptor (Homo sapiens) (UniProt P04150); experiment: qHTS assay to identify small molecule antagonists of the glucocorticoid receptor (GR) signaling pathway (AID 720692; active = well fitted inhibition curve with a large enough effect in the signal ratio in the repeat runs, not every such curve was filed as active; the % refers to the signal ratio)
Method in brief: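 Tox21 10K library screened in concentration-response for blockade of dexamethasone (5 nM final)-induced GRE-bla reporter activity in HeLa cells; 18 h treatment, fluorescence read.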

[18] = qHTS assay for small molecule agonists of the p53 signaling pathway - cell viability (AID 651633; calls by dose curve;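 note: p53RE-bla HCT reporter cells with a stable beta-lactamase p53 reporter; series mostly up to about 83 µM; nearly all actives have a fitted effect of over 30% in size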)
Method in brief: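 p53RE-bla cells, seeded at 4,000 per well and rested 5 h at 37 C/5% CO2, received compounds in DMSO for 16 h at 37 C. CellTiter-Glo was then added, and luminescence was read after 30 min at room temperature to gauge cytotoxicity.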

[19] = qHTS assay for small molecule disruptors of the mitochondrial membrane potential (AID 720635)
Method in brief: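 HepG2 cells (2,000/well) attached overnight at 37C, then took compound for 1 hr at 37C, 5% CO2. Mito-MPS dye was added for 30 min; fluorescence was read at 490/535 nm (monomers) and 540/590 nm (aggregates).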

[20] = qHTS assay to test for compound auto fluorescence at 460 nm (blue) in HepG2 cells (AID 720687)
Method in brief: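 Cells (2,000/well in MEM with 10% FBS) attached overnight at 37 C, then were exposed to compound or DMSO for 1 hr at 37 C, 5% CO2. Fluorescence read at Ex/Em 405/460 nm, expressed as triamterene-equivalent signal.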
% is set by controls: 0 for no effect and ±100 for the full control effect.

Cc1ccc(O)c(C(=O)c2ccccc2)c1
inactive: Potency [1] | Potency [2] | outcome [3] | outcome [4] | outcome [5] | outcome [6] | outcome [7] | outcome [8] | outcome [9] | outcome [10] | outcome [11] | outcome [12] | outcome [13]

CC(C)(C)NCC(O)COc1cccc2c1CCC(=O)N2 (stereo unspecified)
inactive: Potency [1] | Potency [2] | outcome [3] | outcome [4] | fluorescence, relative to Rose Bengal [5] -0.0368% [at 18.6 µM] | fluorescence, % of fluorescein control [6] -0.225% [at 18.6 µM] | fluorescence, % of triamterene [14] 0.0079% [at 18.6 µM] | fluorescence, % of fluorescent control [7] 0.0747% [at 18.6 µM] | fluorescence, % of fluorescein [8] 0.0295% [at 18.6 µM] | fluorescence, % of fluorescent control [9] 0.183% [at 18.6 µM] | activity change [10] -0.0136% [at 18.6 µM] | fluorescence, % of fluorescent control [11] -0.0457% [at 18.6 µM] | fluorescence, % of Rose Bengal [12] -0.307% [at 18.6 µM] | fluorescence, % of fluorescent control [13] -0.0069% [at 18.6 µM] | fluorescence, % of fluorescein control [15] -0.0625% [at 18.6 µM] | Potency [16] | outcome [17]

CCOC(=O)[C@H](CCc1ccccc1)N[C@H]1CS[C@H](c2cccs2)CN(CC(=O)O)C1=O
inactive: Potency [1] | outcome [18] | outcome [3] | outcome [4] | Potency [19] | outcome [5] | outcome [6] | outcome [14] | outcome [7] | outcome [8] | outcome [9] | outcome [10] | outcome [11] | outcome [12] | outcome [13] | outcome [15] | outcome [20] | Potency [16] | outcome [17]

CCCCCCCC(=O)N(C)C
inactive: Potency [1] | Potency [2] | outcome [3] | outcome [4] | Potency [19] | outcome [5] | outcome [7] | outcome [8] | outcome [9] | outcome [10] | outcome [11] | outcome [12] | outcome [13] | outcome [15] | outcome [20]

Nc1nc(Cl)cc(Cl)n1
inactive: Potency [2] | outcome [18] | outcome [3] | outcome [4] | Potency [19] | outcome [5] | outcome [6] | outcome [14] | outcome [7] | outcome [8] | outcome [9] | outcome [10] | outcome [11] | outcome [12] | outcome [13] | outcome [15] | outcome [20] | Potency [16] | outcome [17]

CC(=O)SCC(CC(=O)c1ccc(C)cc1)C(=O)O (stereo unspecified)
inactive: Potency [2] | outcome [18] | outcome [3] | outcome [4] | Potency [19] | outcome [5] | outcome [14] | outcome [7] | outcome [8] | outcome [9] | outcome [10] | outcome [11] | outcome [12] | outcome [13] | outcome [15] | outcome [20] | outcome [17]

CC(=O)OCC(=O)[C@@]1(O)CC[C@H]2[C@@H]3CCC4=CC(=O)C=C[C@]4(C)[C@H]3[C@@H](O)C[C@@]21C
inactive: Potency [2] | outcome [18] | outcome [3] | outcome [4] | outcome [5] | outcome [6] | outcome [14] | outcome [7] | outcome [8] | outcome [9] | outcome [10] | outcome [11] | outcome [12] | outcome [13] | outcome [15] | outcome [20]

CC[C@@]1(c2ccccc2)NC(=O)N(C)C1=O
inactive: Potency [2] | outcome [18] | outcome [3] | outcome [4] | outcome [5] | outcome [6] | outcome [14] | outcome [7] | outcome [8] | outcome [9] | outcome [10] | outcome [12] | outcome [13] | outcome [20]

c1cc2ccc3ccc4ccc5cccc6c(c1)c2c3c4c56
inactive: activation [2] 2.87% [at 3.63 µM] | activity change, negative = cytotoxicity [18] 10.5% [at 3.63 µM] | activity, negative = cytotoxicity [3] 31.3% [at 3.63 µM] | activity change, negative = cytotoxicity [4] 7.58% [at 3.63 µM] | ratio activity, negative = MMP loss [19] 16.7% [at 3.63 µM] | fluorescence, relative to Rose Bengal [5] 0.113% [at 3.72 µM] | fluorescence, % of fluorescein control [6] 0.0742% [at 3.72 µM] | fluorescence, % of fluorescent control [7] 0.132% [at 3.72 µM] | fluorescence, % of fluorescein [8] -0.0268% [at 3.72 µM] | fluorescence, % of fluorescent control [9] 1.22% [at 3.72 µM] | activity change [10] 0.0204% [at 3.72 µM] | fluorescence, % of fluorescent control [11] -0.0354% [at 3.72 µM] | fluorescence, % of Rose Bengal [12] 0.202% [at 3.72 µM] | fluorescence, % of fluorescent control [13] 1.51% [at 3.72 µM] | fluorescence, % of fluorescent control [20] 2.24% [at 3.72 µM] | activity change, negative = inhibition [17] 4.22% [at 3.15 µM]

CCN1CCN(C(=O)N[C@@H](C(=O)N[C@@H]2C(=O)N3[C@@H]2SC(C)(C)[C@H]3C(=O)O)c2ccccc2)C(=O)C1=O
inactive: Potency [2] | outcome [18] | outcome [3] | outcome [4] | Potency [19] | outcome [5] | outcome [6] | outcome [14] | outcome [7] | outcome [9] | outcome [10] | outcome [11] | outcome [12] | outcome [13]

O=c1c(O)c(O)c1=O
inactive: Potency [1] | outcome [18] | outcome [4] | Potency [19] | outcome [5] | outcome [6] | outcome [14] | outcome [7] | outcome [8] | outcome [9] | outcome [10] | outcome [11] | outcome [12] | outcome [13] | outcome [15] | Potency [16] | outcome [17]

COC(=O)N/N=C/c1c[n+]([O-])c2ccccc2[n+]1[O-]
inactive: Potency [2] | outcome [18] | outcome [3] | outcome [4] | Potency [19] | outcome [5] | outcome [6] | outcome [14] | outcome [7] | outcome [8] | outcome [9] | outcome [10] | outcome [11] | outcome [12] | outcome [13] | outcome [15] | outcome [20]

NNC(=O)CCCCC(=O)NN
inactive: Potency [2] | outcome [18] | outcome [3] | outcome [4] | outcome [5] | outcome [6] | outcome [14] | outcome [7] | outcome [8] | outcome [9] | outcome [10] | outcome [12] | outcome [13] | outcome [15] | outcome [20] | Potency [16] | outcome [17]
